For some assays here: Entries with a potency or affinity are not part of this list. Calls of active or inactive are those of the source. Unless noted, how the calls were made is not given here.
Legend:
[1] = antimalarial activity against Dd2 strain (AID 2302;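 active means growth inhibition above 50% at the single 2 µM test dose, taken to imply half-maximal potency below 2 µM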;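 further: 0% = DMSO untreated growth and 100% = chloroquine plus artemisinin killed control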); details: P. falciparum Dd2 in RBCs, LDH growth readout, 72 h; at 2 µM; hits give high values
[2] = HepG2 cytotoxicity, primary screen, cytotoxicity control for P. falciparum antimalarial project, cell-based, ATP luminescence (AID 2303;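 active means inhibition above 50%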;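 further: 0% = DMSO wells and 100% = digitonin-killed cells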); details: HepG2 viability, 24-48 h, at 10 µM, hits give high values
[3] = molecular target: L-lactate dehydrogenase (Plasmodium falciparum (isolate CDC / Honduras)) (UniProt Q27743); assay: PfLDH activity inhibition – cell lysate, 3D7 strain, counter-screen for P. falciparum growth inhibition project (AID 2304);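 further: 0% = vehicle and 100% = reference inhibitor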; details: P. falciparum 3D7 crude extract, LDH APAD/NBT absorbance; at 2 µM; hits give high values
[4] = inhibition of 3D7 malaria parasite growth – strain 3D7 (AID 2306);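 further: 0% = DMSO wells and 100% = chloroquine plus artemisinin control wells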; details: P. falciparum 3D7 erythrocytic growth, LDH absorbance, 72 h; at 2 µM; hits give high values
[5] = molecular target: Calcium-dependent protein kinase 1 (Plasmodium falciparum (isolate 3D7)) (UniProt P62344); assay: PfCDPK1 kinase inhibitors, biochemical, TCAMS library (AID 1159585; cut-off not given, nearly all actives have IC50 up to about 0.98 µM;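 further: inhibitors leave more ATP so luminescence rises with inhibition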); details: recombinant PfCDPK1, Kinase-Glo ATP depletion luminescence
[6] = molecular target: Plasmodium falciparum protein kinase 6 (PK6, PF3D7_1337100) (UniProt Q8IDW1); assay: PfPK6 kinase inhibitors, biochemical, TCAMS library (AID 1159586); details: recombinant PfPK6, Kinase-Glo ATP depletion luminescence
[7] = molecular target: Protein kinase 7 (PK7), Plasmodium falciparum 3D7 (PF3D7_0213400) (UniProt Q7YTF7); assay: inhibition of Plasmodium PK7 catalytic activity – biochemical, TCAMS antimalarial set, Kinase-Glo luminescence (AID 1159587); details: recombinant PfPK7, Kinase-Glo ATP depletion luminescence
[8] = molecular target: Calcium-dependent protein kinase 4 (Plasmodium falciparum (isolate 3D7)) (UniProt Q8IBS5); assay: PfCDPK4 kinase inhibitors, biochemical, TCAMS library (AID 1159588; cut-off not given, nearly all actives have IC50 up to about 0.91 µM); details: recombinant PfCDPK4, Kinase-Glo ATP depletion luminescence
Sequence of Calcium-dependent protein kinase 4 (Plasmodium falciparum (isolate 3D7)) (Q8IBS5 whole entry, looked up): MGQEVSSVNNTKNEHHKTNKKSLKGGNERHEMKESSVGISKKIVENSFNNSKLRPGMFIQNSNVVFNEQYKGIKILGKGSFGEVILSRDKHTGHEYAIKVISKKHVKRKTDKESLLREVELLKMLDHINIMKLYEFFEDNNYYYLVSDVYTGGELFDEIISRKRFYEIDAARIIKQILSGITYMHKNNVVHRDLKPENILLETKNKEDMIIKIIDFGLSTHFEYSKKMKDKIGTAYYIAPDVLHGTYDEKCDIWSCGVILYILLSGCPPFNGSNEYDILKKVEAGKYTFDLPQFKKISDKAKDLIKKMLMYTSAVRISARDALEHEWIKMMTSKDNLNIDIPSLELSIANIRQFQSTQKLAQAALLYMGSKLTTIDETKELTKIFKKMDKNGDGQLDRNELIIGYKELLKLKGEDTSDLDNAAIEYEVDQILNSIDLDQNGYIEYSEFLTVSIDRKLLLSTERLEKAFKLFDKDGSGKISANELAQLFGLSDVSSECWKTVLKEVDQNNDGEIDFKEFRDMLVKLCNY

Sequence of Calcium-dependent protein kinase 1 (Plasmodium falciparum (isolate 3D7)) (P62344 whole entry, looked up): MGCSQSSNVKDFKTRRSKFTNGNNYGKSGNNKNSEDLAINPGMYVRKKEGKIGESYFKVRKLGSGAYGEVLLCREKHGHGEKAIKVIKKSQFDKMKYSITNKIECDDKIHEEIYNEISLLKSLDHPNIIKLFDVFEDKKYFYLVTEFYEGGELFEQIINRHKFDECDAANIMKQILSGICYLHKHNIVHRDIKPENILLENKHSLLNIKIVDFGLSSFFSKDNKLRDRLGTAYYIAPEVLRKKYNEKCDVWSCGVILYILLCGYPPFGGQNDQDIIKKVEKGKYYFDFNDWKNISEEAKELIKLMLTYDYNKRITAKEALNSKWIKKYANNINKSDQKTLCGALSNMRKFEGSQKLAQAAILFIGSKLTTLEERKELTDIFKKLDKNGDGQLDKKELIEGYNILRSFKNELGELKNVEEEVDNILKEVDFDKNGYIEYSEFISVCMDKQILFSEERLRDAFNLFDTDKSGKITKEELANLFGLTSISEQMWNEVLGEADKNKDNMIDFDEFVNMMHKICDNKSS
Sequence of L-lactate dehydrogenase (Plasmodium falciparum (isolate CDC / Honduras)) (Q27743 whole entry, looked up): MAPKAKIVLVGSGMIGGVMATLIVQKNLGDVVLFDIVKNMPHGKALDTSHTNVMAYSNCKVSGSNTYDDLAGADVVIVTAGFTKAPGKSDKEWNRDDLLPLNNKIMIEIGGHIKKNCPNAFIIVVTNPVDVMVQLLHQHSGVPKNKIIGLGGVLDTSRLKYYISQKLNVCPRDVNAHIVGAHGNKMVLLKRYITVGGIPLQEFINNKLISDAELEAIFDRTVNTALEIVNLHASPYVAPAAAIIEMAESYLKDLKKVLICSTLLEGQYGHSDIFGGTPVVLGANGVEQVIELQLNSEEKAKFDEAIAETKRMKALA
Sequence of Protein kinase 7 (PK7), Plasmodium falciparum 3D7 (PF3D7_0213400) (Q7YTF7 1-343): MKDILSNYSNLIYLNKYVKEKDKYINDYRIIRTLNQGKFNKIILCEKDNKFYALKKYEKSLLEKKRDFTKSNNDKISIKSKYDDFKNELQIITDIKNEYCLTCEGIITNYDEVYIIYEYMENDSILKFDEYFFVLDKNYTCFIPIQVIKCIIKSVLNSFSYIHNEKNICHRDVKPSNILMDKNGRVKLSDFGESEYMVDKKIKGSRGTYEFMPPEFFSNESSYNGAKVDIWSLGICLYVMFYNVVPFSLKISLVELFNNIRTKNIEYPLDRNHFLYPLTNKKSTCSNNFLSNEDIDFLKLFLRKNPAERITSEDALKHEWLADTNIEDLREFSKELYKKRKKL
Sequence of Plasmodium falciparum protein kinase 6 (PK6, PF3D7_1337100) (Q8IDW1 1-305): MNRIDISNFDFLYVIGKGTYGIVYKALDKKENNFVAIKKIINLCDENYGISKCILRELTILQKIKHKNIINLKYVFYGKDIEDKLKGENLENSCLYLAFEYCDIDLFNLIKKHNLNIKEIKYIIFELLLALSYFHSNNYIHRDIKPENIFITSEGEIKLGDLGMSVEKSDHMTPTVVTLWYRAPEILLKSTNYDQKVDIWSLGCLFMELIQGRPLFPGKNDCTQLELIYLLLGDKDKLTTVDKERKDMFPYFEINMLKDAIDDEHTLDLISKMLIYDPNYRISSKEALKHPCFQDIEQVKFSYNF

NOCCCCOc1cc(Cl)c(Cl)cc1Cl
inactive: growth inhibition [1] 5% | inhibition [2] 6% | inhibition [3] -2% | outcome [5] | outcome [6] | outcome [7] | outcome [8]
active: growth inhibition [4] 92%

CCCCCCCc1c(C)[nH]c2ccccc2c1=O
active: growth inhibition [1] 96% | growth inhibition [4] 98%
inactive: inhibition [2] -14% | inhibition [3] -7% | outcome [5] | outcome [6] | outcome [7] | outcome [8]

CCS(=O)(=O)N1CCN(c2nc(-c3ccccc3)nc(COC)c2Cc2ccccc2F)CC1
inactive: growth inhibition [1] 34% | inhibition [2] -2% | inhibition [3] 0% | outcome [5] | outcome [6] | outcome [7] | outcome [8]
active: growth inhibition [4] 82%

CC(C)CNC(=O)c1cncc(-c2ccc(CNC3Cc4ccccc4C3)cc2)c1
inactive: growth inhibition [1] 37% | inhibition [2] 5% | inhibition [3] 0% | outcome [5] | outcome [6] | outcome [7] | outcome [8]
active: growth inhibition [4] 99%

O=C(/C=C/c1ccc(Cl)c(Cl)c1)NC1CCN(Cc2cccc(O)c2)CC1
inactive: growth inhibition [1] -1% | inhibition [2] -3% | inhibition [3] -1% | outcome [5] | outcome [6] | outcome [7] | outcome [8]
active: growth inhibition [4] 94%

Cc1ccccc1Nc1nc(NCc2ccccc2)nc2ccccc12
active: growth inhibition [4] 88%
inactive: growth inhibition [1] 35% | inhibition [2] 39% | inhibition [3] -3% | outcome [5] | outcome [6] | outcome [7] | outcome [8]

O=C(NC1CCN(CCC(NC(=O)c2ccccc2)c2ccc(Cl)c(Cl)c2)CC1)c1ccc(Cl)cc1 (stereo not given)
inactive: growth inhibition [1] 36% | inhibition [2] 17% | inhibition [3] -2% | outcome [5] | outcome [6] | outcome [7] | outcome [8]
active: growth inhibition [4] 97%

CO/C(=C\C=C\c1cc2cc(Cl)c(Cl)cc2[nH]1)C(=O)NC1CCN(CCNc2ccccc2)CC1
inactive: inhibition [3] 1% | outcome [5] | outcome [6] | outcome [7] | outcome [8]
active: growth inhibition [1] 98% | inhibition [2] 60% | growth inhibition [4] 102%

Cn1ccnc1CNC(=O)c1ccc(-c2ccc(-c3nc4ccc(C(F)(F)F)cc4[nH]3)s2)cc1
active: growth inhibition [4] 101%
inactive: growth inhibition [1] 43% | inhibition [2] 40% | inhibition [3] 3% | outcome [5] | outcome [6] | outcome [7] | outcome [8]

CN1CC[C@@H](Oc2cc(Nc3nc(-c4ccc(C#N)cc4)cs3)ccc2Cl)C1
inactive: growth inhibition [1] 24% | inhibition [2] 12% | inhibition [3] -1% | outcome [5] | outcome [6] | outcome [7] | outcome [8]
active: growth inhibition [4] 99%

CC(C)(C)c1ccc(NC(=O)c2ccc(CN3CCCN(Cc4cccc(Cl)c4)CC3)cc2)cc1
inactive: growth inhibition [1] 7% | inhibition [2] 43% | inhibition [3] -3% | outcome [5] | outcome [6] | outcome [7] | outcome [8]
active: growth inhibition [4] 96%

CCCCCCNC(=O)C1Cc2c([nH]c3ccc(C)cc23)C2(CCN(CCc3ccccc3)CC2)N1 (stereo not given)
active: growth inhibition [4] 85%
inactive: growth inhibition [1] 24% | inhibition [2] 31% | inhibition [3] 4% | outcome [5] | outcome [6] | outcome [7] | outcome [8]

O=C(O)c1ccc2c(c1)N(C(=O)CNCc1ccc(F)cc1)CC(=O)N2CCCc1ccccc1
active: growth inhibition [4] 95%
inactive: growth inhibition [1] -2% | inhibition [2] 1% | inhibition [3] 2% | outcome [5] | outcome [6] | outcome [7] | outcome [8]

O=C(Nc1cccc(C(F)(F)F)c1)Nc1ccc(Cl)c(C(F)(F)F)c1
active: growth inhibition [1] 99% | growth inhibition [4] 99%
inactive: inhibition [2] -4% | inhibition [3] -6% | outcome [5] | outcome [6] | outcome [7] | outcome [8]

O=C(Nc1ccccc1Cc1ccccc1)c1ccccc1[N+](=O)[O-]
active: growth inhibition [1] 59% | growth inhibition [4] 98%
inactive: inhibition [2] -6% | inhibition [3] 3% | outcome [5] | outcome [6] | outcome [7] | outcome [8]

C[C@@H]1CN(C(c2cccc(O)c2)c2cccc(C(=O)N(C)c3cccc(F)c3)c2)[C@@H](C)CN1C(c1cccc(O)c1)c1cccc(C(=O)N(C)c2cccc(F)c2)c1 (stereo not given in full)
active: growth inhibition [1] 85% | growth inhibition [4] 91%
inactive: inhibition [2] 0% | inhibition [3] 0% | outcome [5] | outcome [6] | outcome [7] | outcome [8]

O=C(Nc1cccc(OC2CCN(Cc3ccc(F)cc3)CC2)c1)c1ccc(C(F)(F)F)cc1
active: growth inhibition [4] 94%
inactive: growth inhibition [1] 6% | inhibition [2] 28% | inhibition [3] 3% | outcome [5] | outcome [6] | outcome [7] | outcome [8]

CC1(C)N=C(N)N=C(N)N1c1cccc(I)c1
active: growth inhibition [1] 85% | inhibition [2] 68% | growth inhibition [4] 95%
inactive: inhibition [3] -2% | outcome [5] | outcome [6] | outcome [7] | outcome [8]

O=C(Nc1ccc(OC2CCN(Cc3ccsc3)C2)c(Cl)c1)c1ccc2ncccc2c1 (stereo not given)
active: inhibition [2] 84% | growth inhibition [4] 88%
inactive: growth inhibition [1] 10% | inhibition [3] -1% | outcome [5] | outcome [6] | outcome [7] | outcome [8]

CCN(CC)CCN(Cc1ccc(-c2ccc(C(F)(F)F)cc2)cc1)C(=O)Cn1cc(CCCCc2cccc(F)c2F)c(=O)c2ccccc21
inactive: growth inhibition [1] 22% | inhibition [2] 18% | inhibition [3] -5% | outcome [5] | outcome [6] | outcome [7] | outcome [8]
active: growth inhibition [4] 90%

COc1ccc2nc(NC3=NC4(c5ccccc5)N=C(Nc5nc6ccc(OC)cc6[nH]5)NC4(c4ccccc4)N3)[nH]c2c1 (stereo not given)
active: growth inhibition [1] 85% | growth inhibition [4] 100%
inactive: inhibition [2] -5% | inhibition [3] -6% | outcome [5] | outcome [6] | outcome [7] | outcome [8]

COc1ccc2c(c1)CCCC2C(C)NCC(O)c1cccc(C(F)(F)F)c1 (stereo not given)
inactive: inhibition [2] 3% | inhibition [3] -3% | outcome [5] | outcome [6] | outcome [7] | outcome [8]
active: growth inhibition [1] 99% | growth inhibition [4] 99%

COc1ccc2nccc(NC(=O)C3(O)CCC(NCc4ncc5c(c4Cl)OCCO5)CC3)c2n1 (stereo not given)
inactive: inhibition [2] 21% | inhibition [3] -1% | outcome [5] | outcome [6] | outcome [7] | outcome [8]
active: growth inhibition [1] 59% | growth inhibition [4] 83%

Oc1ccc(-c2ccccc2)cc1CN1CCCCCC1
inactive: inhibition [2] 6% | inhibition [3] 2% | outcome [5] | outcome [6] | outcome [7] | outcome [8]
active: growth inhibition [1] 85% | growth inhibition [4] 95%

Cc1cc(NN=Cc2ccccc2Cl)c2cc(C(F)(F)F)ccc2n1
inactive: inhibition [2] -4% | inhibition [3] -4% | outcome [5] | outcome [6] | outcome [7] | outcome [8]
active: growth inhibition [1] 75% | growth inhibition [4] 100%

Cc1nnsc1C(=O)Nc1cccc(-c2cccc(-c3nc4ccc(F)cc4[nH]3)c2)c1
active: growth inhibition [4] 100%
inactive: growth inhibition [1] 45% | inhibition [2] 35% | inhibition [3] 3% | outcome [5] | outcome [6] | outcome [7] | outcome [8]

CCOc1ccc2c(NN=Cc3cc(OC)c(OC)cc3OC)cc(C)nc2c1
active: growth inhibition [1] 97% | growth inhibition [4] 101%
inactive: inhibition [2] 24% | inhibition [3] 4% | outcome [5] | outcome [6] | outcome [7] | outcome [8]

O=S(=O)(NCCN1CCCC1)c1ccc(-c2cccc(CNCc3ccc(F)cc3)c2)cc1
active: inhibition [2] 76% | growth inhibition [4] 100%
inactive: growth inhibition [1] 41% | inhibition [3] -2% | outcome [5] | outcome [6] | outcome [7] | outcome [8]

COc1ccc2nccc([C@@H](O)CN3CCC(NC(=O)C(c4cc5ccccc5s4)N4CC(C)OC(C)C4)CC3)c2c1 (stereo not given in full)
inactive: growth inhibition [1] 44% | inhibition [2] 12% | inhibition [3] -6% | outcome [5] | outcome [6] | outcome [7] | outcome [8]
active: growth inhibition [4] 93%

CCOc1cc(Cl)c(C(C)NC(=O)c2cccc(OC)c2)cc1OCC (stereo not given)
inactive: inhibition [2] 29% | inhibition [3] 6% | outcome [5] | outcome [6] | outcome [7] | outcome [8]
active: growth inhibition [1] 92% | growth inhibition [4] 98%

CCC(CC)n1c(C)cc2c3c(N)nc(N)nc3ccc21
active: growth inhibition [1] 95% | inhibition [2] 61% | growth inhibition [4] 95%
inactive: inhibition [3] 1% | outcome [5] | outcome [6] | outcome [7] | outcome [8]

Cc1noc(C)c1-c1ccc2c(Nc3ccccc3C(C)(C)C)c(C(=O)NCc3ccccc3)cnc2c1
active: growth inhibition [1] 89% | growth inhibition [4] 99%
inactive: inhibition [2] 20% | inhibition [3] -1% | outcome [5] | outcome [6] | outcome [7] | outcome [8]

COc1cc(SC)ccc1C(=O)N1CC(C)CC(C)C1 (stereo not given)
active: growth inhibition [1] 66% | growth inhibition [4] 98%
inactive: inhibition [2] 5% | inhibition [3] -8% | outcome [5] | outcome [6] | outcome [7] | outcome [8]

CN1CCN(c2ccc3nc(-c4ccc5nc(-c6ccc(O)cc6)[nH]c5c4)[nH]c3c2)CC1
active: growth inhibition [1] 100% | growth inhibition [4] 99%
inactive: inhibition [2] -11% | inhibition [3] 3% | outcome [5] | outcome [6] | outcome [7] | outcome [8]

CN1CCC[C@@H](Oc2cc3c(cc2Br)CCN3C(=O)Nc2ccc(-c3ccncc3)c(Cl)c2)C1
inactive: inhibition [2] 26% | inhibition [3] -7% | outcome [5] | outcome [6] | outcome [7] | outcome [8]
active: growth inhibition [1] 64% | growth inhibition [4] 99%

CCc1ccc(NC(=O)c2ccc(CN3CCCN(Cc4ccc(C)s4)CC3)cc2)cc1
active: growth inhibition [4] 87%
inactive: growth inhibition [1] -2% | inhibition [2] 48% | inhibition [3] -2% | outcome [5] | outcome [6] | outcome [7] | outcome [8]

O=C(Nc1cccc(-c2cccc(CN3CCCC3)c2)c1)c1cccc(Cl)c1
inactive: growth inhibition [1] 30% | inhibition [2] 44% | inhibition [3] -2% | outcome [5] | outcome [6] | outcome [7] | outcome [8]
active: growth inhibition [4] 89%

CCC[C@@H]([C@@H](CC1CCCCC1)C(=O)NC(C(=O)Nc1nccs1)C(CC)c1ccccc1)N(O)C=O (stereo not given in full)
inactive: growth inhibition [1] 19% | inhibition [3] -4% | outcome [5] | outcome [6] | outcome [7] | outcome [8]
active: inhibition [2] 50% | growth inhibition [4] 89%

COc1cc2c(C3CCN(CC4CCN(C(=O)/C=C/c5ccc(Cl)c(Cl)c5)CC4)CC3)c[nH]c2cn1
active: growth inhibition [1] 88% | growth inhibition [4] 101%
inactive: inhibition [2] 27% | inhibition [3] -1% | outcome [5] | outcome [6] | outcome [7] | outcome [8]

COc1cccc(COCC(O)CN(CCc2ccccn2)C(=O)c2ccccc2F)c1 (stereo not given)
inactive: growth inhibition [1] 30% | inhibition [3] -1% | outcome [5] | outcome [6] | outcome [7] | outcome [8]
active: inhibition [2] 61% | growth inhibition [4] 97%

Source: PubChem BioAssay
